What all share (assay): DAPPL (digital affinity profiling via proximity ligation, sequencing); 10 mM Tris-HCl pH 7.5, 50 mM NaCl, 1 mM DTT, 4% glycerol, room temperature, 30 min; GST-TFs on glutathione beads, 16-mer random dsDNA library, 0.1% formaldehyde crosslink after washing; high values mean tight binding
What all share (details): protein: recombinant; tags: N-terminal GST; dsDNA, one strand shown

One experiment has as its target T1, FLI1 (Homo sapiens, UniProt Q01543 1-452).
T1 sequence: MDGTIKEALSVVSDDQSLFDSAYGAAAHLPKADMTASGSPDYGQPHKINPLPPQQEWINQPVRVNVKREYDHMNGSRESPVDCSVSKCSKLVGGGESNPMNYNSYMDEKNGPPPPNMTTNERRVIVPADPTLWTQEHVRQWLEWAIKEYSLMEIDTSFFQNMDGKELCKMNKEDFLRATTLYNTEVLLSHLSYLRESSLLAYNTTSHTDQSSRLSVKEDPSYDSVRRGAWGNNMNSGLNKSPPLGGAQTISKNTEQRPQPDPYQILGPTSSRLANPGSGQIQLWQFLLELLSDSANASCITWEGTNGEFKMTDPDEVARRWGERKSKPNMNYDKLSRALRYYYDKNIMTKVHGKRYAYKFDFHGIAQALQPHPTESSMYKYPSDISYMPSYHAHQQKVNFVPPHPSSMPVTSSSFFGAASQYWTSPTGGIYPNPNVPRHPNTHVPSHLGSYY
The method, boiled down:
(§1)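 Each value of binding signal is a hexamer's read frequency for a factor divided by the same hexamer's frequency in the tag-only sample. Barcoded, bead-captured GST fusions of human transcription factors made in yeast were pooled with that sample and incubated with 200 nmole of a random double-stranded 16-mer DNA library in Tris/NaCl/DTT/glycerol buffer at room temperature for 30 min. Washing, 0.1% formaldehyde crosslinking, proximity ligation, PCR and Illumina NextSeq500 sequencing followed.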

For a further experiment, the target named is T2, ELK1 (Homo sapiens, UniProt P19419 1-428).
T2 sequence: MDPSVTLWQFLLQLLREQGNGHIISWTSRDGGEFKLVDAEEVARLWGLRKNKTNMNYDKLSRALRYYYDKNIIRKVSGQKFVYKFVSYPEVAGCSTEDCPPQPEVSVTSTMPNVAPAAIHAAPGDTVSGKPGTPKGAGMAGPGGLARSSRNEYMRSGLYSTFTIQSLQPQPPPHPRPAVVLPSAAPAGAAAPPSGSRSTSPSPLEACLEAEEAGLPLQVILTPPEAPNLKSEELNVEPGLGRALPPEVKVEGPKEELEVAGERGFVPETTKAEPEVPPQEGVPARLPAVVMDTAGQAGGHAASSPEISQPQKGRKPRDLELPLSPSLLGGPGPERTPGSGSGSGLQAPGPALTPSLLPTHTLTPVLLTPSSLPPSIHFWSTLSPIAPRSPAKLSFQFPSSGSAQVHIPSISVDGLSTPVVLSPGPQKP
Put shortly:
as §1

In a further experiment the target is T3, GABPA (Homo sapiens, UniProt Q06546 1-454).
T3 sequence: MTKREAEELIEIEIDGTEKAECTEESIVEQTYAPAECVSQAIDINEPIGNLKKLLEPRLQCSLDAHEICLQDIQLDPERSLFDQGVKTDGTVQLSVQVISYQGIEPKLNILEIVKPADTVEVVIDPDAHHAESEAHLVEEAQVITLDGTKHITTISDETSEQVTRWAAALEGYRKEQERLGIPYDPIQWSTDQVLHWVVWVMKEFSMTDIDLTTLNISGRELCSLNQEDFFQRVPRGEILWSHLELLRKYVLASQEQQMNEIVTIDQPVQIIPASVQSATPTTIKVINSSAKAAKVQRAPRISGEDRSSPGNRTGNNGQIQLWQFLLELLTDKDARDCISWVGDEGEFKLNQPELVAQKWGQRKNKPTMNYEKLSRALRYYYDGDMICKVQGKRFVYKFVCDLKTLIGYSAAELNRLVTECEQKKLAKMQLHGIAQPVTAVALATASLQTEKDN
Put shortly:
as §1

Another experiment has as its target T4, ERG (Homo sapiens, UniProt P11308 1-479).
T4 sequence: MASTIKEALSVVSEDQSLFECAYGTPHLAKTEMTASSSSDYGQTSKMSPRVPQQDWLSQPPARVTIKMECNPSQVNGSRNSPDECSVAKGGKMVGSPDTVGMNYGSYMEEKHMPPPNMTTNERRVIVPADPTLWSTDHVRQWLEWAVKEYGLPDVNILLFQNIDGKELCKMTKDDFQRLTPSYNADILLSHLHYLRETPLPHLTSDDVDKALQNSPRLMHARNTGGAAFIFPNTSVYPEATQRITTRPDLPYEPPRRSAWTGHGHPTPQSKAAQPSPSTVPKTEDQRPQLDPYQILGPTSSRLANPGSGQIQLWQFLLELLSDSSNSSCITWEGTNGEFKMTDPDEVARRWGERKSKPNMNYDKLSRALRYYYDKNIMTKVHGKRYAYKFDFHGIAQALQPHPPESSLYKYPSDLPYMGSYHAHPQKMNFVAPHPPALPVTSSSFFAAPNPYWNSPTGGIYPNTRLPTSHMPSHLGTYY
The method, boiled down: as §1

Another experiment deals with ELF1 (Homo sapiens, UniProt P32519 1-619). Put shortly:
as §1

A further experiment deals with T5, EHF (Homo sapiens, UniProt Q9NZC4 1-300).
T5 sequence: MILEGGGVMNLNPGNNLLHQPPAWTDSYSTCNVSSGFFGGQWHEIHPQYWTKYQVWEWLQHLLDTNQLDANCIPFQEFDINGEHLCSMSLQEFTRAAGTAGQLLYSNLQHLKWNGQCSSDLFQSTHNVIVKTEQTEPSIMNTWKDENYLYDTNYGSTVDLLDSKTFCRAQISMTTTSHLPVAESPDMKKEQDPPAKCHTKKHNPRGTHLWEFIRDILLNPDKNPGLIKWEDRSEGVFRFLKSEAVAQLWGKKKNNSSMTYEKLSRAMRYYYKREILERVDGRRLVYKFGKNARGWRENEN
Put shortly:
as §1

The target in the next experiment is SPI1 (Homo sapiens, UniProt P17947 1-270). Put shortly:
as §1

The target in another experiment is SPIB (Homo sapiens, UniProt Q01892 1-262). Put shortly: as §1
A further experiment addresses T6, ELK3 (Homo sapiens, UniProt P41970 1-407).
T6 sequence: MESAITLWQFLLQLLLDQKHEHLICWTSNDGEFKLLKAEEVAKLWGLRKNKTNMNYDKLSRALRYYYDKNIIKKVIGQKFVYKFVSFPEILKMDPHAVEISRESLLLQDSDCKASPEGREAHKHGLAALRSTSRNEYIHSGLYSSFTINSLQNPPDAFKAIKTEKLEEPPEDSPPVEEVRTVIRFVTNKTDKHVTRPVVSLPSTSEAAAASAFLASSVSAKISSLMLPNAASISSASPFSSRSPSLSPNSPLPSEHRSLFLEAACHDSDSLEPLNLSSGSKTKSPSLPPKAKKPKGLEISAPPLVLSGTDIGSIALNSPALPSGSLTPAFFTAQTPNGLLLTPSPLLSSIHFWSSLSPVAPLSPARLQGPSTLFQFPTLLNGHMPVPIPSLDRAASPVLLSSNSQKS
Put shortly: as §1

The next experiment addresses T7, FEV (Homo sapiens, UniProt Q99581 1-238).
T7 sequence: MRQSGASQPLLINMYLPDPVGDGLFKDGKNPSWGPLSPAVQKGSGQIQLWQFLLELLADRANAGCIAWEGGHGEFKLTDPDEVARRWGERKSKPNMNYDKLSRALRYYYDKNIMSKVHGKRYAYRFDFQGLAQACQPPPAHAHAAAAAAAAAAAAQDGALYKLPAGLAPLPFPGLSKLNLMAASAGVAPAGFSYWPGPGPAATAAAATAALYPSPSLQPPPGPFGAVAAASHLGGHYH
The method, boiled down:
as §1

The next experiment has as its target ETV5 (Homo sapiens, UniProt P41161 1-510). Put shortly: as §1
A further experiment addresses T8, SPIC (Homo sapiens, UniProt Q8N5J4 1-248).
T8 sequence: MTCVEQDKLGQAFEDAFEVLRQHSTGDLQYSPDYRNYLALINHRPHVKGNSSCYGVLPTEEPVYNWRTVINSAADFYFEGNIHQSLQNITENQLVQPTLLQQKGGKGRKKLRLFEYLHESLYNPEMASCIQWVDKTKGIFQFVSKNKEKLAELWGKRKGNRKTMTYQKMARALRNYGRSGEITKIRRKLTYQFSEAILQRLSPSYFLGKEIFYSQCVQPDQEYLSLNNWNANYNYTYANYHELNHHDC
The method, boiled down:
as §1

The next experiment addresses ELF4 (Homo sapiens, UniProt Q99607 1-663). Put shortly:
as §1

The target in the next experiment is T9, ELK4 (Homo sapiens, UniProt P28324-2 1-405).
T9 sequence: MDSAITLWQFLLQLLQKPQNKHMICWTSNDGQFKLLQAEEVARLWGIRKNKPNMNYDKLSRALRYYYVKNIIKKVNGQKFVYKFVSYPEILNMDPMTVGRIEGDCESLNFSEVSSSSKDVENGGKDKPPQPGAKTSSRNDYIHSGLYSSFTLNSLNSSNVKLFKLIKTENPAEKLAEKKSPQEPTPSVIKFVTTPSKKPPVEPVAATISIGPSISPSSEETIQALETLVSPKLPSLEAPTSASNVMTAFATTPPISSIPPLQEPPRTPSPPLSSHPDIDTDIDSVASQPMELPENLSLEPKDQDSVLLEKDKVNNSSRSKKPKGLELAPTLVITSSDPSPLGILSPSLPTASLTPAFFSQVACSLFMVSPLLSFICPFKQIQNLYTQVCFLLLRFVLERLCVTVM
Put shortly: as §1

Another experiment concerns the target T10, ETV2 (Homo sapiens, UniProt O00321 1-342).
T10 sequence: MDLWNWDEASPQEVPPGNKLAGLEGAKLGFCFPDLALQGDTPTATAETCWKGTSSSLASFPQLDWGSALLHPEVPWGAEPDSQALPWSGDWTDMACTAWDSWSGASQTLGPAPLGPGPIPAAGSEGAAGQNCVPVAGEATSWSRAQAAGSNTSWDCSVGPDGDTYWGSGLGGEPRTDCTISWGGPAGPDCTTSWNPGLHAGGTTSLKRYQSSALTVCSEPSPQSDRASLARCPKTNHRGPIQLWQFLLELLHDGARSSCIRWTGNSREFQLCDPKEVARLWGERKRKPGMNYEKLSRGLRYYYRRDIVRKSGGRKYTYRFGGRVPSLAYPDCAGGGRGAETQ
Put shortly: as §1

In the next experiment the target is T11, ELF3 (Homo sapiens, UniProt P78545 1-371).
T11 sequence: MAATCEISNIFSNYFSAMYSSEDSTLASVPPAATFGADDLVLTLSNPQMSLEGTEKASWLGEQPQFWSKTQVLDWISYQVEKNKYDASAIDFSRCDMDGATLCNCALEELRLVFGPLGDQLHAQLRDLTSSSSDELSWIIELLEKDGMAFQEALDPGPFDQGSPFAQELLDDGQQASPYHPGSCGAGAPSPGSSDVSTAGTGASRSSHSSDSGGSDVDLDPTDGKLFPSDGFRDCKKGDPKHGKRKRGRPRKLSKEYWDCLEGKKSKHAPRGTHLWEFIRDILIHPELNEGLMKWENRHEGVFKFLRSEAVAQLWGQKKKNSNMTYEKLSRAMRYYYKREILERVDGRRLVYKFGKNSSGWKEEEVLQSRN
Put shortly: as §1

Another experiment addresses ETV1 (Homo sapiens, UniProt P50549 1-477). Put shortly: as §1

ETV5, sequence (P41161 whole entry): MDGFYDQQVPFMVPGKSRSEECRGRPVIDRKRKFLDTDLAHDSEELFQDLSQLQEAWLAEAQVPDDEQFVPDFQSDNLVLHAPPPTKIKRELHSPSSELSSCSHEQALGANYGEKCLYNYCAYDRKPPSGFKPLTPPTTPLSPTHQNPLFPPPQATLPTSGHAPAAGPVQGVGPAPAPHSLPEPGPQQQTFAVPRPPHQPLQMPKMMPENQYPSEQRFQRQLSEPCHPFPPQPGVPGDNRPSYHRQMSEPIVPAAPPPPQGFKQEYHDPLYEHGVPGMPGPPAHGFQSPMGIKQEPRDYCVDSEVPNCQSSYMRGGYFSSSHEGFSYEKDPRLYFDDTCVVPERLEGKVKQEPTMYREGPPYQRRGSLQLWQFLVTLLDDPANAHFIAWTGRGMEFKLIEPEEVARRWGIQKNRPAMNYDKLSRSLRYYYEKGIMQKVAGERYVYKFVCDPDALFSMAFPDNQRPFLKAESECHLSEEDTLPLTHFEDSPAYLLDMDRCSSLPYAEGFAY
ELF1, sequence (P32519 whole entry): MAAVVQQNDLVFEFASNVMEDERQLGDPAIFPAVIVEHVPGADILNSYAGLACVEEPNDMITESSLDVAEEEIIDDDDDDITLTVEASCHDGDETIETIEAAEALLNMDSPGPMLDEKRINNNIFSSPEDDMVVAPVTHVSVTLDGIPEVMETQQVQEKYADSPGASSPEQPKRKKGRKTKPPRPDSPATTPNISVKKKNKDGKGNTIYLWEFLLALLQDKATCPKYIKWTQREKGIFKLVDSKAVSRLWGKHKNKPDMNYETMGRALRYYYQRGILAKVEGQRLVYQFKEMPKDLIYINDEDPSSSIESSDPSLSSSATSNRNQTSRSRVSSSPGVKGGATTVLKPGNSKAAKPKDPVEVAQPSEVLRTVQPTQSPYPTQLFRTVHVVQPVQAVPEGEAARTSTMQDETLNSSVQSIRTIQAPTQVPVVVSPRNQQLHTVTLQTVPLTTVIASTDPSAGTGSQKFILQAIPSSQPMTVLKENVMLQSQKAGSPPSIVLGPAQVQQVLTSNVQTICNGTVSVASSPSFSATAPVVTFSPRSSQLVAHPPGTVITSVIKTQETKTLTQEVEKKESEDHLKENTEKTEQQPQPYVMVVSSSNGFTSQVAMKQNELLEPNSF
ETV1, sequence (P50549 whole entry): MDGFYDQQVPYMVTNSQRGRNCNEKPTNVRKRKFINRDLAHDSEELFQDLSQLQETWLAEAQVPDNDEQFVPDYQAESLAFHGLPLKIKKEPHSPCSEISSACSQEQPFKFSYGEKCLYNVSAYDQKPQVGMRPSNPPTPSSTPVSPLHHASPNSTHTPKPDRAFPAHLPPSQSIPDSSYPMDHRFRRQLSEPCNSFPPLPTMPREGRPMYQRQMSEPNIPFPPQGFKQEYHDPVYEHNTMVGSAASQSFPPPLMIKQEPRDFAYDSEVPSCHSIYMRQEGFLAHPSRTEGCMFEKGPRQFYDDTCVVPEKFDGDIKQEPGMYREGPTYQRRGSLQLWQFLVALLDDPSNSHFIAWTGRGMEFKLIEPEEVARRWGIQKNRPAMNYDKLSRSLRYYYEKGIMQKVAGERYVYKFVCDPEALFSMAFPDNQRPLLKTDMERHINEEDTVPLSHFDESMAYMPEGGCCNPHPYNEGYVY
ELF4, sequence (Q99607 whole entry): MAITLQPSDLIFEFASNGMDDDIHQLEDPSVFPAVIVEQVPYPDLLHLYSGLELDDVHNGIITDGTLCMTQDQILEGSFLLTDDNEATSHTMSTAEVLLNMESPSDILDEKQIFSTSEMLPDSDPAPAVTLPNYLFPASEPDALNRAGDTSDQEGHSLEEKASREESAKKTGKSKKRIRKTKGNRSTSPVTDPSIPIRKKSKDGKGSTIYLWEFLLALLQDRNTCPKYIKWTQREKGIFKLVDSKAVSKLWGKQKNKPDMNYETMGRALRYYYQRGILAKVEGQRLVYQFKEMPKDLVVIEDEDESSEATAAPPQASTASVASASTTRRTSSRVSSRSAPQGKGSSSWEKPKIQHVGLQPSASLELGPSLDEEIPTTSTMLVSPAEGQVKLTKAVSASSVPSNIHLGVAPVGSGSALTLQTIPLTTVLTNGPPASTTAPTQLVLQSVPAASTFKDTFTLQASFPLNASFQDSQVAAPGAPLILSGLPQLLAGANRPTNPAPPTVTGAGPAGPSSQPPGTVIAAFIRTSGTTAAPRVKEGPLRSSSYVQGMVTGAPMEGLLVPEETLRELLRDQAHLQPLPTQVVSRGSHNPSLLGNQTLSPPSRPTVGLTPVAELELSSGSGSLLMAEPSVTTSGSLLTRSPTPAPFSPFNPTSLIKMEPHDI
SPIB, sequence (Q01892 whole entry): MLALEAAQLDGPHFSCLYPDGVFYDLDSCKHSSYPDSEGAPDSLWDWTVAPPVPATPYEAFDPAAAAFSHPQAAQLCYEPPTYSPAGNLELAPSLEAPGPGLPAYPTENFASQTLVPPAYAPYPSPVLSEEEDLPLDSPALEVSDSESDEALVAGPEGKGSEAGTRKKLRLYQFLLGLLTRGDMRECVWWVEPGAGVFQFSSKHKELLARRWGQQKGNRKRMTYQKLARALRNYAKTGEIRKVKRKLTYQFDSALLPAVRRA

Consider CGACGT, for which the binding signal is 1.23 fold enrichment (6-mer frequency, TF over GST control) in the experiment with FLI1; 1.09 fold enrichment (6-mer frequency, TF over GST control) in the experiment with ELK1; 1.22 fold enrichment (6-mer frequency, TF over GST control) with GABPA; 1.06 fold enrichment (6-mer frequency, TF over GST control) with ERG; 1.11 fold enrichment (6-mer frequency, TF over GST control) with ELF1; 1.14 fold enrichment (6-mer frequency, TF over GST control) in the experiment with EHF. Further, the binding signal with SPI1 was 1.08 fold enrichment (6-mer frequency, TF over GST control); in the experiment with SPIB it was 1 fold enrichment (6-mer frequency, TF over GST control); with ELK3, 1.07 fold enrichment (6-mer frequency, TF over GST control); in the experiment with FEV, 1.09 fold enrichment (6-mer frequency, TF over GST control); with ETV5, 1.12 fold enrichment (6-mer frequency, TF over GST control); with SPIC it was 1.05 fold enrichment (6-mer frequency, TF over GST control). Also, the binding signal in the experiment with ELF4 is 1.21 fold enrichment (6-mer frequency, TF over GST control); with ELK4, 1.15 fold enrichment (6-mer frequency, TF over GST control); with ETV2, 1.49 fold enrichment (6-mer frequency, TF over GST control); with ELF3, 1.09 fold enrichment (6-mer frequency, TF over GST control); with ETV1 it was 1.05 fold enrichment (6-mer frequency, TF over GST control).

For the origin of these results see PMC7862700, “An all-to-all approach to the identification of sequence-specific readers for epigenetic DNA modifications on cytosine”.
